Experimental data published in PubChem BioAssay (NCATS).
“And” between values parts separate entries of the source, which are not always exact repeats. Identical values can stand only once. Records with an inconclusive call do not appear. A number with no mark means an inactive call. The source made the active and inactive calls. The call rests on the fitted dose curve; in most records, active means well fitted inhibition curve with a large enough effect; inconclusive means small, poorly fitted or top-dose-only effect; inactive means flat fitted curve, though single readings scatter.

Assays:
[1] = Drug repurposing screens with cells derived from glioblastoma tumor samples (AID 1345199); conditions: GBM patient neurospheres viability, ATP luminescence, 48 h; further: nearly all actives have a fitted effect of over 40% in size
In short: (§1)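 Four patient lines of CD133+ GBM neurospheres were screened at several concentrations; hits were retested in those lines plus three slower-growing GBM lines, using 48-hour treatment and ATP-based viability.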

astro = control astrocytes; assay: as above; conditions: viability, ATP luminescence, 48 h; series mostly up to 45.9 µM
In short: as §1

[2] = at 45.9 µM (top of the series), tumour line B
[3] = at 46.1 µM (top of the series), tumour line C
[4] = at 45.9 µM (top of the series), tumour line D
On the % scale 0 is the no-effect control and ±100 the full control effect; potency means the concentration at half of the fitted maximal effect.

Row | SMILES | activity, negative = cell killing [1, 2] | activity, negative = cell killing [1, 3] [%] | Potency ([1]; tumour line A) | Potency (astro) | activity, negative = cell killing [1, 4] | activity, negative = cell killing ([1]; at 46 µM (top of the series), tumour line A) [%]
1 | N#Cc1ccc2c(c1)N(CCCN1CCC(O)CC1)c1ccccc1S2 | -29.3% | 15.3 | 5.01 µM (active) | inactive | – | –
2 | FC(F)(F)COCC(F)(F)F | -8.9% | -24.2 | – | inactive | -17.5% | –
3 | CCCCC[C@H](O)/C=C/[C@H]1[C@H](O)CC(=O)[C@@H]1C/C=C\CCCC(=O)O | -2.11% | -15.8 | – | inactive | -17.7% | –
4 | CC12CCC(C1)C(C)(C)C2=O (stereo unspecified) | -4.04% | 19.6 | – | inactive | -4.98% | –
5 | OC[C@H]1O[C@@H](O[C@H]2[C@H](O)[C@@H](O)[C@H](O)O[C@@H]2CO)[C@H](O)[C@@H](O)[C@@H]1O | -9.2% | -13.5 | – | inactive | 6.26% | –
6 | CCOC(=O)c1c[nH]c2cc(OCC(C)C)c(OCC(C)C)cc2c1=O | -9.16% | – | – | inactive | -17.4% | -29.7
7 | CC(C)CCC[C@@H](C)[C@H]1CC[C@H]2[C@@H]3CC[C@@H]4C[C@H](O)CC[C@]4(C)[C@H]3CC[C@]12C | -2.13% | -6.49 | – | inactive | -20.8% | –
8 | O=C(O)COc1ccccc1/C=N/NC(=O)c1ccncc1 | -7.55% | -10.4 | – | inactive | 5.85% | –
9 | Cc1cc(=O)c(C(=O)N[C@@H](C(=O)N[C@@H]2C(=O)N3C(C(=O)O)=C(CSc4nnnn4C)CS[C@H]23)c2ccc(O)cc2)c[nH]1 | -7.34% | -6.97 | – | inactive | 13% | –
10 | O=P(O)(O)OP(=O)(O)OP(=O)(O)O | -10.9% | -5.26 | – | inactive | -30.2% | –
11 | CC1CCC(NC(=O)N(CCCl)N=O)CC1 (stereo unspecified) | -5.97% | -19.7 | – | inactive | 0.785% | –
12 | CO/N=C(\C(=O)N[C@@H]1C(=O)N2C(C(=O)[O-])=C(C[n+]3ccc(N)n3CCO)CS[C@H]12)c1csc(N)n1 | -6.9% | -25.8 | – | inactive | -6.66% | –
13 | C[C@]12CCC(=O)C[C@@H]1CC[C@@H]1[C@@H]2CC[C@]2(C)C=CC[C@@H]12 | -7.67% | – | 20 µM (active) | inactive | -11.4% | –
14 | Cc1ncc(C[n+]2csc(CCOP(=O)(O)OP(=O)(O)O)c2C)c(N)n1 | -10% | 18.5 | – | inactive | -6.5% | –
15 | CCN(CC)C(=O)[C@]1(c2ccccc2)C[C@@H]1CN | -4.91% | -22.9 | – | inactive | -13.9% | –
16 | CO/N=C(\C(=O)N[C@@H]1C(=O)N2C(C(=O)O)=C(CSC(=O)c3ccco3)CS[C@H]12)c1csc(N)n1 | -9.93% | -21.7 | – | inactive | -3.95% | –
17 | O=P(O)(O)OP(=O)(O)O | -12.9% | -5.23 | – | inactive | -11% | –
18 | O=C(/C=C/c1cccc(F)c1)NC1CC1 | -18.1% | -17.9 | – | inactive | -4.02% | –
19 | CCCCCCCCCCCCCCCCCC[N+](C)(C)CCC[Si](OC)(OC)OC | -16.4% | -7.69 | – | inactive | -4.63% | –
20 | O=C(O)C1=C(CSc2nnnn2CS(=O)(=O)O)CS[C@@H]2[C@H](NC(=O)[C@H](O)c3ccccc3)C(=O)N12 | -15.2% | -17.1 | – | inactive | -23.3% | –
21 | C(=C\c1ccncc1)/c1ccccc1 | -13.9% and -17.3% | -11.5 | – | inactive | -13.7% and -5.95% | –
22 | CN(Cc1ccccc1)Cc1ccccc1 | -11.4% | -21.1 | – | inactive | 6.3% | –
23 | C=CCCCCCCCCC(=O)OC | -4.31% | 7.19 | – | inactive | -1.83% | –
24 | OC[C@H]1OC([S-])[C@H](O)[C@@H](O)[C@@H]1O.[Au+] (stereo partly specified) | -5.43% | -19.6 | – | inactive | -19.5% | –
